Assay results taken from PubChem BioAssay AID1159580 (chemical genetic matrix, 2015).
About 2,000 (36%) of roughly 5,500 compounds were called active. Not shown: some 18% with an inconclusive outcome. The list shows a part of the results. A number with no mark means an inactive call. Rule as the data show it: active = normalized growth mostly below about 0.91 (no sharp cut-off); inconclusive = no clear call, values can overlap the other calls; inactive = mostly above about 0.92.

Assay: chemical genetic growth profiling, strain panel (AID 1159580);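 also: tested at 20 µM; growth read once vehicle control cultures reached saturation at 30 °C; 1 = growth at the plate median or of vehicle wells; lower values mean less growth of the strain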
Conditions: growth OD

O=C1C(Cl)=C(Cl)C(=O)C(Cl)=C1Cl
normalized growth (S. cerevisiae deletion strains, locus YKL009W, strain mrt4, active compounds read low): 1.17 [resistant] (active)
normalized growth (S. cerevisiae deletion strains, locus YKL068W, active compounds read low): 0.12 (active)
normalized growth (S. cerevisiae deletion strains, locus YKL085W, strain MDH1 (second series), active compounds read low): 0.0519 (active)
normalized growth (S. cerevisiae deletion strains, locus YKL085W, strain MDH1, active compounds read low): 0.0519 (active)
normalized growth (S. cerevisiae deletion strains, locus YKL160W, strain elf1, active compounds read low): 0.901 (active)
normalized growth (S. cerevisiae deletion strains, locus YKL190W, strain CNB1, active compounds read low): 0.629 (active)
normalized growth (S. cerevisiae deletion strains, locus YKR001C, strain vps1, active compounds read low): 0.094 (active)
normalized growth (S. cerevisiae deletion strains, locus YKR026C, strain gcn3, active compounds read low): 0.987
normalized growth (S. cerevisiae deletion strains, locus YKR091W, strain srl3, active compounds read low): 0.99
normalized growth (S. cerevisiae deletion strains, locus YLL001W, strain dnm1, active compounds read low): 0.958
normalized growth (S. cerevisiae deletion strains, locus YLL026W, active compounds read low): 0.98
normalized growth (S. cerevisiae deletion strains, locus YLL041C, strain sdh2, active compounds read low): 0.988
normalized growth (S. cerevisiae deletion strains, locus YLR027C, strain aat2, active compounds read low): 0.899 (active)
normalized growth (S. cerevisiae deletion strains, locus YLR039C, strain RIC1, active compounds read low): 0.275 (active)
normalized growth (S. cerevisiae deletion strains, locus YLR058C, strain SHM2, active compounds read low): 0.966
normalized growth (S. cerevisiae deletion strains, locus YLR102C, strain apc9, active compounds read low): 0.254 (active)
normalized growth (S. cerevisiae deletion strains, locus YLR113W, strain HOG1, active compounds read low): 0.145 (active)
normalized growth (S. cerevisiae deletion strains, locus YLR221C, strain rsa3, active compounds read low): 0.855 (active)
normalized growth (S. cerevisiae deletion strains, locus YLR258W, strain gsy2, active compounds read low): 0.978
normalized growth (S. cerevisiae deletion strains, locus YLR262C, strain YPT6 (second series), active compounds read low): 0.703 (active)
normalized growth (S. cerevisiae deletion strains, locus YLR262C, strain YPT6, active compounds read low): 0.168 (active)
normalized growth (S. cerevisiae deletion strains, locus YLR268W, strain sec22, active compounds read low): 0.256 (active)
normalized growth (S. cerevisiae deletion strains, locus YLR320W, strain mms22, active compounds read low): 0.92
normalized growth (S. cerevisiae deletion strains, locus YLR330W, strain CHS5, active compounds read low): 0.129 (active)
normalized growth (S. cerevisiae deletion strains, locus YLR342W, strain FKS1 (second series), active compounds read low): 0.243 (active)
normalized growth (S. cerevisiae deletion strains, locus YLR342W, strain FKS1, active compounds read low): 0.935
normalized growth (S. cerevisiae deletion strains, locus YLR357W, strain rsc2, active compounds read low): 0.86
normalized growth (S. cerevisiae deletion strains, locus YLR370C, strain arc18, active compounds read low): 0.919
normalized growth (S. cerevisiae deletion strains, locus YLR371W, strain rom2, active compounds read low): 0.151 (active)
normalized growth (S. cerevisiae deletion strains, locus YLR384C, strain iki3, active compounds read low): 0.966
normalized growth (S. cerevisiae deletion strains, locus YLR418C, strain cdc73, active compounds read low): 0.292 (active)
normalized growth (S. cerevisiae deletion strains, locus YML016C, strain PPZ1, active compounds read low): 0.776 (active)
normalized growth (S. cerevisiae deletion strains, locus YML032C, strain rad52, active compounds read low): 0.912
normalized growth (S. cerevisiae deletion strains, locus YML120C, strain ndi1, active compounds read low): 0.9 (active)
normalized growth (S. cerevisiae deletion strains, locus YML124C, strain tub3, active compounds read low): 0.708 (active)
normalized growth (S. cerevisiae deletion strains, locus YMR058W, strain fet3, active compounds read low): 0.909
normalized growth (S. cerevisiae deletion strains, locus YMR078C, strain ctf18, active compounds read low): 0.551 (active)
normalized growth (S. cerevisiae deletion strains, locus YMR125W, strain sto1, active compounds read low): 0.792 (active)
normalized growth (S. cerevisiae deletion strains, locus YMR129W, active compounds read low): 0.957
normalized growth (S. cerevisiae deletion strains, locus YMR205C, strain PFK2, active compounds read low): 0.932
normalized growth (S. cerevisiae deletion strains, locus YMR223W, strain ubp8, active compounds read low): 0.182 (active)
normalized growth (S. cerevisiae deletion strains, locus YMR231W, strain pep5, active compounds read low): 0.971
normalized growth (S. cerevisiae deletion strains, locus YMR263W, strain SAP30, active compounds read low): 0.794 (active)
normalized growth (S. cerevisiae deletion strains, locus YMR307W, strain GAS1, active compounds read low): 0.112 (active)
normalized growth (S. cerevisiae deletion strains, locus YNL067W, strain RPL9B, active compounds read low): 0.63 (active)
normalized growth (S. cerevisiae deletion strains, locus YNL071W, strain lat1, active compounds read low): 0.824 (active)
normalized growth (S. cerevisiae deletion strains, locus YNL128W, strain TEP1, active compounds read low): 0.341 (active)
normalized growth (S. cerevisiae deletion strains, locus YNL153C, strain GIM3, active compounds read low): 0.814 (active)
normalized growth (S. cerevisiae deletion strains, locus YNL183C, strain NPR1, active compounds read low): 0.0843 (active)
normalized growth (S. cerevisiae deletion strains, locus YNL209W, strain ssb2, active compounds read low): 0.888 (active)
normalized growth (S. cerevisiae deletion strains, locus YNL233W, strain BNI4, active compounds read low): 0.17 (active)
normalized growth (S. cerevisiae deletion strains, locus YNL248C, strain rpa49, active compounds read low): 0.884 (active)
normalized growth (S. cerevisiae deletion strains, locus YNL250W, strain rad50, active compounds read low): 0.0728 (active)
normalized growth (S. cerevisiae deletion strains, locus YNL271C, strain bni1, active compounds read low): 0.0654 (active)
normalized growth (S. cerevisiae deletion strains, locus YNL298W, strain CLA4, active compounds read low): 0.0642 (active)
normalized growth (S. cerevisiae deletion strains, locus YNL307C, strain MCK1, active compounds read low): 0.206 (active)
normalized growth (S. cerevisiae deletion strains, locus YNL322C, strain KRE1 (second series), active compounds read low): 0.924
normalized growth (S. cerevisiae deletion strains, locus YNL322C, strain KRE1, active compounds read low): 0.849 (active)
normalized growth (S. cerevisiae deletion strains, locus YNR049C, strain mso1, active compounds read low): 0.989
normalized growth (S. cerevisiae deletion strains, locus YNR052C, strain pop2, active compounds read low): 0.911 (active)
normalized growth (S. cerevisiae deletion strains, locus YOL006C, strain TOP1, active compounds read low): 0.357 (active)
normalized growth (S. cerevisiae deletion strains, locus YOL012C, strain htz1): 0.457
normalized growth (S. cerevisiae deletion strains, locus YOL147C, strain pex11, active compounds read low): 0.986
normalized growth (S. cerevisiae deletion strains, locus YOR001W, strain rrp6, active compounds read low): 0.915
normalized growth (S. cerevisiae deletion strains, locus YOR061W, strain CKA2, active compounds read low): 0.617 (active)
normalized growth (S. cerevisiae deletion strains, locus YOR069W, strain VPS5, active compounds read low): 0.577 (active)
normalized growth (S. cerevisiae deletion strains, locus YOR070C, strain gyp1, active compounds read low): 0.917 (active)
normalized growth (S. cerevisiae deletion strains, locus YOR080W, strain dia2, active compounds read low): 0.98
normalized growth (S. cerevisiae deletion strains, locus YOR083W, strain WHI5, active compounds read low): 0.871 (active)
normalized growth (S. cerevisiae deletion strains, locus YOR106W, strain vam3, active compounds read low): 0.856 (active)
normalized growth (S. cerevisiae deletion strains, locus YOR136W, strain idh2, active compounds read low): 0.307 (active)
normalized growth (S. cerevisiae deletion strains, locus YOR144C, strain elg1, active compounds read low): 0.985
normalized growth (S. cerevisiae deletion strains, locus YOR184W, strain ser1, active compounds read low): 0.195 (active)
normalized growth (S. cerevisiae deletion strains, locus YOR231W, strain MKK1, active compounds read low): 0.124 (active)
normalized growth (S. cerevisiae deletion strains, locus YOR265W, strain rbl2, active compounds read low): 0.959
normalized growth (S. cerevisiae deletion strains, locus YOR270C, strain vph1, active compounds read low): 0.977
normalized growth (S. cerevisiae deletion strains, locus YOR290C, strain snf2, active compounds read low): 0.941
normalized growth (S. cerevisiae deletion strains, locus YOR316C, strain cot1, active compounds read low): 0.677 (active)
normalized growth (S. cerevisiae deletion strains, locus YPL051W, strain arl3, active compounds read low): 0.841 (active)
normalized growth (S. cerevisiae deletion strains, locus YPL055C, strain LGE1, active compounds read low): 0.408 (active)
normalized growth (S. cerevisiae deletion strains, locus YPL078C, strain atp4, active compounds read low): 0.964
normalized growth (S. cerevisiae deletion strains, locus YPL106C, strain sse1, active compounds read low): 0.838 (active)
normalized growth (S. cerevisiae deletion strains, locus YPL240C, strain hsp82, active compounds read low): 0.979
normalized growth (S. cerevisiae deletion strains, locus YPL241C, strain CIN2, active compounds read low): 0.995
normalized growth (S. cerevisiae deletion strains, locus YPL256C, strain CLN2, active compounds read low): 0.132 (active)
normalized growth (S. cerevisiae deletion strains, locus YPR119W, strain clb2, active compounds read low): 0.444 (active)
normalized growth (S. cerevisiae deletion strains, locus YPR141C, strain kar3, active compounds read low): 0.11 (active)
normalized growth (S. cerevisiae deletion strains, locus YPR163C, strain tif3, active compounds read low): 0.321 (active)
normalized growth (S. cerevisiae deletion strains, locus YPR167C, strain met16, active compounds read low): 0.176 (active)
normalized growth (S. cerevisiae deletion strains, strain wtn01, active compounds read low): 0.32 (active)
normalized growth (S. cerevisiae strains, strain wild type, active compounds read low): 0.423 (active)
